FBW7 activator = human FBW7 E3 ligase activation, primary screen. Q969H0. AlphaScreen FBW7–phospho-cyclin E peptide binding, activator screen. normalized activity (activation), % at 26.1 µM. 650,000 tested, 0.13% active. AID 1259310; in the data active = normalized activity above about 1.9%;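 note: purified mutant Fbw7 with reduced substrate affinity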
TEAD-YAP inh = TEAD-YAP interaction inhibition. HEK-TIYL cells, TEAD-Gal4/YAP UAS-luciferase luminescence. inhibition, % at 9.12 µM. 640,000 tested, 1.4% active. AID 1259422; in the data active = inhibition above about 32%;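 note: 0% = median of test compound wells and 100% = reference inhibitor wells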
GPR151 ag = human GPR151 activation; PathHunter beta-arrestin GPR151 cells, luminescence; activation, % at 11.2 µM; 650,000 tested, 1% active; in the data active = activation above about 4.9%;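 note: 0% = median of compound wells and 100% = cells with positive control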
MITF inh = inhibitors of human MITF; O75030; AlphaScreen MITF homodimerization, bead proximity signal; inhibition, % at 2.6 µM; 650,000 tested, 0.91% active; in the data active = inhibition above about 50%;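 note: 0% = vehicle wells with protein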
The depositor's hits bear a star. Rows were chosen to be rich in hits. Some 3.4% of all compounds tested hit in one or more screens of this group.

Results for N/C(=N\OC(=O)/C=C/c1ccc(Br)cc1)c1ccccn1 ?
FBW7 activator: 0; TEAD-YAP inh: 39*; GPR151 ag: -2; MITF inh: 6

Results for COc1cccc(OCc2nc3ccc(-c4ccnc(N)n4)cc3[nH]2)c1 ?
FBW7 activator: 0; TEAD-YAP inh: 50*; GPR151 ag: 0; MITF inh: 4

Results for O=C(c1ccccc1)N1CCN=C1SCc1cccnc1 ?
FBW7 activator: 0; TEAD-YAP inh: -20; GPR151 ag: 1; MITF inh: -8

What do the screens show for `CC(C)C(=O)Nc1ccc2nn(-c3ccccc3)nc2c1`?
FBW7 activator: 0; TEAD-YAP inh: 46*; GPR151 ag: -1; MITF inh: 5

How did Fc1cccc2c1NC(c1ccc(Br)cc1)C1CC=CC21 (stereo not drawn) do in these assays?
FBW7 activator: 0; TEAD-YAP inh: 19; GPR151 ag: 0; MITF inh: 1

How did Cc1cccc2cc3c(nc12)OCC(=O)N(Cc1ccccc1)C3 do in these assays?
FBW7 activator: 26*; TEAD-YAP inh: 58*; GPR151 ag: 0; MITF inh: 14

Results for COc1ccccc1NC(=O)CN(c1ccccc1OC)S(C)(=O)=O ?
FBW7 activator: 0; TEAD-YAP inh: 5; GPR151 ag: -1; MITF inh: 0

What do the screens show for `Nc1ncnc(N2CCCCC2)c1[N+](=O)[O-]`?
FBW7 activator: 0; TEAD-YAP inh: 37*; GPR151 ag: -1; MITF inh: -1

Results for Cc1cccc(C(=O)N2CCCC(C(=O)Nc3cccc(-c4ccc(F)cc4)c3)C2)n1 (stereo not drawn) ?
FBW7 activator: 0; TEAD-YAP inh: 16; GPR151 ag: 0; MITF inh: -12

Results for CCN(c1ccccc1)S(=O)(=O)c1cc(C(=O)OC)n(C)c1 ?
FBW7 activator: 0; TEAD-YAP inh: 6; GPR151 ag: 0; MITF inh: -7

How did O=CC12c3ccccc3C(c3ccccc31)C1C(=O)N(c3ccc(Cl)cc3)C(=O)C12 (stereo not drawn) do in these assays?
FBW7 activator: 0; TEAD-YAP inh: 44*; GPR151 ag: 0; MITF inh: 0

What do the screens show for `CCCCC(CC)CNC(=O)c1ccc2c(c1)NC(=O)C(CS(=O)(=O)Cc1ccc(C)cc1)N2` (stereo not drawn)?
FBW7 activator: 1; TEAD-YAP inh: -6; GPR151 ag: 0; MITF inh: -4

Results for Cc1cccc(N2CCN(C(=O)c3ccc(N4CCCC4=O)cc3)CC2C)c1 (stereo not drawn) ?
FBW7 activator: 0; TEAD-YAP inh: -2; GPR151 ag: 0; MITF inh: -2

Results for CCCn1ccc2c(OCC(=O)Nc3ccc(OC)c(OC)c3)cccc2c1=O ?
FBW7 activator: 0; TEAD-YAP inh: 38*; GPR151 ag: 0; MITF inh: 15

Results for COCCNC(=O)C1CCN(c2nc3ccccc3n3cccc23)CC1 ?
FBW7 activator: 0; TEAD-YAP inh: -5; GPR151 ag: 1; MITF inh: -2

How did COc1ccc(OC)c(NC(=O)c2cnc(N3CCN(c4ccccc4OC)CC3)c3ccccc23)c1 do in these assays?
FBW7 activator: 0; TEAD-YAP inh: 40*; GPR151 ag: -1; MITF inh: -5

What do the screens show for `C=CCOc1ccc(C(=O)Nc2ccccn2)cc1`?
FBW7 activator: 0; TEAD-YAP inh: 52*; GPR151 ag: -8; MITF inh: 10

What do the screens show for `CC1CCc2c(sc(NC(=O)c3cccs3)c2C(=O)O)C1` (stereo not drawn)?
FBW7 activator: 0; TEAD-YAP inh: 61*; GPR151 ag: 1; MITF inh: 1

What do the screens show for `CCN(c1ccccc1)S(=O)(=O)c1cc(C(=O)Nc2ccc(Br)cc2)ccc1F`?
FBW7 activator: 0; TEAD-YAP inh: 4; GPR151 ag: 0; MITF inh: 6

Results for COC(=O)Cn1c(SCc2cc(C)ccc2C)nc2ccsc2c1=O ?
FBW7 activator: 0; TEAD-YAP inh: 63*; GPR151 ag: 0; MITF inh: 14

How did Cc1nc(C)c(CN2CCC(C(=O)Nc3ccc(Oc4cccnc4)cc3)CC2)nc1C do in these assays?
FBW7 activator: 0; TEAD-YAP inh: 13; GPR151 ag: 0; MITF inh: 7

Results for O=C(Nc1cccc(I)c1)c1cc([N+](=O)[O-])ccc1Cl ?
FBW7 activator: 1; TEAD-YAP inh: 45*; GPR151 ag: 0; MITF inh: 8
